# Measurements: the supplement of paper PMC4022240
# ± gives the standard deviation.
# T1: HaloTag-ATRX ADD domain (163-292)
# T1 chain: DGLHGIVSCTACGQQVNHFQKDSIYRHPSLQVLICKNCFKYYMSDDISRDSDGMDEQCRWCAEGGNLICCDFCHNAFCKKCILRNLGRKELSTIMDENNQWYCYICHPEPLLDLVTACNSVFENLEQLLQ
# Molecular target: T1, HaloTag-ATRX ADD domain (163-292)
# Assay: peptide microarray binding signal (635 nm), min-max normalized on array (fraction of array maximum); higher = stronger binding
# Conditions: peptide region: Unmod H1 variant; binder concentration: 50 nM
# How it was run: (§1)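 Two probe formats were used for 1 h at 4°C: biotin-labelled HaloTag reader fusions (10 nM to 1 μM) with streptavidin-Alexa Fluor 647, and rabbit histone antibodies (1:10,000 to 1:2,000) with anti-rabbit Alexa 647. Both were applied to nitrocellulose arrays of histone 13-mer peptide–cellulose conjugates printed in triplicate with a Cy3 tracer and blocked overnight at 4°C. Signal was read at 635 nm and misprints at 532 nm on an Axon GenePix 4000B. Binding signal is expressed as the triplicate-spot mean intensity, min-max scaled for each library.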
row,Binder,peptide microarray binding signal
1,IVQAASSSKERGG [Unmod H1 variant I V Q A A S S S K E R G G],0.0196 ± 0.0029
2,SKGTLVQTKGTGA [Unmod H1 variant S K G T L V Q T K G T G A],0.0193 ± 0.0038
3,PAGPSVSELIVQA [Unmod H1 variant P A G P S V S E L I V Q A],0.0127 ± 0.00021
4,YDVEKNNSRIKLG [Unmod H1 variant Y D V E K N N S R I K L G],0.0163 ± 0.00037
5,KAKKPAATRKSSK [Unmod H1 variant K A K K P A A T R K S S K],0.0344 ± 0.02
6,KSSKNPKKPKTVK [Unmod H1 variant K S S K N P K K P K T V K],0.0196 ± 0.0037
7,KPKAAKARVTKPK [Unmod H1 variant K P K A A K A R V T K P K],0.0178 ± 0.00067
8,ASAAPEKPLAGKK [Unmod H1 variant A S A A P E K P L A G K K],0.0171 ± 0.0014
9,GTGASGSFKLNKK [Unmod H1 variant G T G A S G S F K L N K K],0.01633 ± 0.00015
10,IKLGIKSLVSKGT [Unmod H1 variant I K L G I K S L V S K G T],0.0221 ± 0.0027

# Same assay, conditions: peptide region: Unmod H1 variant; binder concentration: 500 nM
row,Binder,peptide microarray binding signal
1,IVQAASSSKERGG [Unmod H1 variant I V Q A A S S S K E R G G],0.0152 ± 0.00061
2,SKGTLVQTKGTGA [Unmod H1 variant S K G T L V Q T K G T G A],0.0147 ± 0.00052
3,PAGPSVSELIVQA [Unmod H1 variant P A G P S V S E L I V Q A],0.00367 ± 0.00014
4,YDVEKNNSRIKLG [Unmod H1 variant Y D V E K N N S R I K L G],0.0175 ± 0.00085
5,KAKKPAATRKSSK [Unmod H1 variant K A K K P A A T R K S S K],0.0133 ± 0.00041
6,KSSKNPKKPKTVK [Unmod H1 variant K S S K N P K K P K T V K],0.0061 ± 0.00013
7,KPKAAKARVTKPK [Unmod H1 variant K P K A A K A R V T K P K],0.0125 ± 0.0019
8,ASAAPEKPLAGKK [Unmod H1 variant A S A A P E K P L A G K K],0.0163 ± 0.00078
9,GTGASGSFKLNKK [Unmod H1 variant G T G A S G S F K L N K K],0.00986 ± 0.0013
10,IKLGIKSLVSKGT [Unmod H1 variant I K L G I K S L V S K G T],0.0236 ± 0.00098

# Molecular target: HaloTag-ING2 PHD (mouse Ing2 200-280)
# Assay: as above
# Conditions: peptide region: Unmod H1 variant; binder concentration: 10 nM
# How it was run: as §1
row,Binder,peptide microarray binding signal
1,IVQAASSSKERGG [Unmod H1 variant I V Q A A S S S K E R G G],0.0112 ± 0.00078
2,SKGTLVQTKGTGA [Unmod H1 variant S K G T L V Q T K G T G A],0.003939 ± 2.1e-05
3,PAGPSVSELIVQA [Unmod H1 variant P A G P S V S E L I V Q A],0.00203 ± 3.6e-05
4,YDVEKNNSRIKLG [Unmod H1 variant Y D V E K N N S R I K L G],0.00841 ± 0.00067
5,KAKKPAATRKSSK [Unmod H1 variant K A K K P A A T R K S S K],0.00227 ± 5.2e-05
6,KSSKNPKKPKTVK [Unmod H1 variant K S S K N P K K P K T V K],0.00185
7,KPKAAKARVTKPK [Unmod H1 variant K P K A A K A R V T K P K],0.00173 ± 3.7e-05
8,ASAAPEKPLAGKK [Unmod H1 variant A S A A P E K P L A G K K],0.00603 ± 0.00016
9,GTGASGSFKLNKK [Unmod H1 variant G T G A S G S F K L N K K],0.00251 ± 5.1e-05
10,IKLGIKSLVSKGT [Unmod H1 variant I K L G I K S L V S K G T],0.00656 ± 0.00055

# Same assay, conditions: peptide region: Unmod H1 variant; binder concentration: 100 nM
row,Binder,peptide microarray binding signal
1,IVQAASSSKERGG [Unmod H1 variant I V Q A A S S S K E R G G],0.0197 ± 0.0013
2,SKGTLVQTKGTGA [Unmod H1 variant S K G T L V Q T K G T G A],0.0162 ± 0.0012
3,PAGPSVSELIVQA [Unmod H1 variant P A G P S V S E L I V Q A],0.00177 ± 3.1e-05
4,YDVEKNNSRIKLG [Unmod H1 variant Y D V E K N N S R I K L G],0.0132 ± 0.00014
5,KAKKPAATRKSSK [Unmod H1 variant K A K K P A A T R K S S K],0.0068 ± 0.00046
6,KSSKNPKKPKTVK [Unmod H1 variant K S S K N P K K P K T V K],0.003543 ± 3.1e-05
7,KPKAAKARVTKPK [Unmod H1 variant K P K A A K A R V T K P K],0.00439 ± 0.00016
8,ASAAPEKPLAGKK [Unmod H1 variant A S A A P E K P L A G K K],0.0206 ± 0.0028
9,GTGASGSFKLNKK [Unmod H1 variant G T G A S G S F K L N K K],0.00539 ± 0.00089
10,IKLGIKSLVSKGT [Unmod H1 variant I K L G I K S L V S K G T],0.0191 ± 0.0018

# Molecular target: anti-H3K4me3 antibody ab8580
# Assay: as above
# Conditions: peptide region: Unmod H1 variant; binder concentration: 1:2,000 dilution
# How it was run: as §1
row,Binder,peptide microarray binding signal
1,IVQAASSSKERGG [Unmod H1 variant I V Q A A S S S K E R G G],0.00279 ± 6.5e-05
2,SKGTLVQTKGTGA [Unmod H1 variant S K G T L V Q T K G T G A],0.000812 ± 6.2e-05
3,PAGPSVSELIVQA [Unmod H1 variant P A G P S V S E L I V Q A],0.00111 ± 0.00011
4,YDVEKNNSRIKLG [Unmod H1 variant Y D V E K N N S R I K L G],0.000944 ± 1.6e-05
5,KAKKPAATRKSSK [Unmod H1 variant K A K K P A A T R K S S K],0.000755 ± 1.4e-05
6,KSSKNPKKPKTVK [Unmod H1 variant K S S K N P K K P K T V K],0.000774 ± 1.4e-05
7,KPKAAKARVTKPK [Unmod H1 variant K P K A A K A R V T K P K],0.00051 ± 1.5e-05
8,ASAAPEKPLAGKK [Unmod H1 variant A S A A P E K P L A G K K],0.00151 ± 4.1e-05
9,GTGASGSFKLNKK [Unmod H1 variant G T G A S G S F K L N K K],0.000547 ± 1.9e-05
10,IKLGIKSLVSKGT [Unmod H1 variant I K L G I K S L V S K G T],0.00147 ± 3.9e-05

# Same assay, conditions: peptide region: Unmod H1 variant; binder concentration: 1:10,000 dilution
row,Binder,peptide microarray binding signal
1,IVQAASSSKERGG [Unmod H1 variant I V Q A A S S S K E R G G],0.00708 ± 0.00071
2,SKGTLVQTKGTGA [Unmod H1 variant S K G T L V Q T K G T G A],0.0012 ± 2.4e-05
3,PAGPSVSELIVQA [Unmod H1 variant P A G P S V S E L I V Q A],0.00097 ± 2.6e-05
4,YDVEKNNSRIKLG [Unmod H1 variant Y D V E K N N S R I K L G],0.00114 ± 3e-05
5,KAKKPAATRKSSK [Unmod H1 variant K A K K P A A T R K S S K],0.00103 ± 2.1e-05
6,KSSKNPKKPKTVK [Unmod H1 variant K S S K N P K K P K T V K],0.000913
7,KPKAAKARVTKPK [Unmod H1 variant K P K A A K A R V T K P K],0.00097 ± 4e-05
8,ASAAPEKPLAGKK [Unmod H1 variant A S A A P E K P L A G K K],0.00262 ± 0.00011
9,GTGASGSFKLNKK [Unmod H1 variant G T G A S G S F K L N K K],0.00114 ± 3e-05
10,IKLGIKSLVSKGT [Unmod H1 variant I K L G I K S L V S K G T],0.00262

# Molecular target: anti-H3K9me3 antibody ab8898
# Assay: as above
# Conditions: peptide region: Unmod H1 variant; binder concentration: 1:2,000 dilution
# How it was run: as §1
row,Binder,peptide microarray binding signal
1,IVQAASSSKERGG [Unmod H1 variant I V Q A A S S S K E R G G],0.00216 ± 0.00024
2,SKGTLVQTKGTGA [Unmod H1 variant S K G T L V Q T K G T G A],0.000211 ± 2.2e-06
3,PAGPSVSELIVQA [Unmod H1 variant P A G P S V S E L I V Q A],0.000438 ± 1.7e-05
4,YDVEKNNSRIKLG [Unmod H1 variant Y D V E K N N S R I K L G],0.000453 ± 1.5e-05
5,KAKKPAATRKSSK [Unmod H1 variant K A K K P A A T R K S S K],0.000211 ± 2.2e-06
6,KSSKNPKKPKTVK [Unmod H1 variant K S S K N P K K P K T V K],0.000181
7,KPKAAKARVTKPK [Unmod H1 variant K P K A A K A R V T K P K],0.000166 ± 1.8e-06
8,ASAAPEKPLAGKK [Unmod H1 variant A S A A P E K P L A G K K],0.000891 ± 5.9e-05
9,GTGASGSFKLNKK [Unmod H1 variant G T G A S G S F K L N K K],0.0003926 ± 3.9e-06
10,IKLGIKSLVSKGT [Unmod H1 variant I K L G I K S L V S K G T],0.00109 ± 2.9e-05

# Same assay, conditions: peptide region: Unmod H1 variant; binder concentration: 1:10,000 dilution
row,Binder,peptide microarray binding signal
1,IVQAASSSKERGG [Unmod H1 variant I V Q A A S S S K E R G G],0.00306 ± 0.00012
2,SKGTLVQTKGTGA [Unmod H1 variant S K G T L V Q T K G T G A],0.00075 ± 7.9e-06
3,PAGPSVSELIVQA [Unmod H1 variant P A G P S V S E L I V Q A],0.00075 ± 7.9e-06
4,YDVEKNNSRIKLG [Unmod H1 variant Y D V E K N N S R I K L G],0.00075 ± 1.6e-05
5,KAKKPAATRKSSK [Unmod H1 variant K A K K P A A T R K S S K],0.00075 ± 7.9e-06
6,KSSKNPKKPKTVK [Unmod H1 variant K S S K N P K K P K T V K],0.00075 ± 7.9e-06
7,KPKAAKARVTKPK [Unmod H1 variant K P K A A K A R V T K P K],0.000404 ± 4.4e-06
8,ASAAPEKPLAGKK [Unmod H1 variant A S A A P E K P L A G K K],0.00115 ± 2e-05
9,GTGASGSFKLNKK [Unmod H1 variant G T G A S G S F K L N K K],0.00121 ± 3.2e-05
10,IKLGIKSLVSKGT [Unmod H1 variant I K L G I K S L V S K G T],0.001441 ± 1.4e-05
